# Assay results from the supplement of paper PMC8728848.
# The entries come from a sample that favours the strongest signals as a whole.
# B1: SJCP1084 (Schistosoma japonicum) (protein)
# chain: MRIINLVIISTALLLINLLQTKSQANGEDTKNGTPDDPGLTKSTELKVEVQALLKDKKTNMRVKWNENLLDNTKPEYHNLRDEACELLLQIVRSVVPLSQDDGECKDVTFTKYVVGTKDGAVNVKLTITFKDSVAINQKPMDLKLKLENDFKNLQSESTLKATKPTFTVKVEKRLIPISKPQTTPPTTAKNDASKENVGDIGGEDSTVPTAAPATAASANEEKDEGDKDNKDSQHPNVLTSNVNDRNLIIALVALMILAIGVALTAAVKQR
# How the values were obtained:
# Experiment in all cases: glycan array binding signal (z-score within array); higher = stronger binding
# Conditions in all cases: glycan notation: IUPAC condensed, linker removed
# [1] = target: Gal(b1-4)GlcNAc(b1-3)Gal(b1-4)GlcNAc(b1-3)Gal(b1-4)GlcNAc(b1-3)Gal(b1-4)GlcNAc(b1-3)Gal(b1-4)GlcNAc(b1-2)Man(a1-3)[Gal(b1-4)GlcNAc(b1-3)Gal(b1-4)GlcNAc(b1-3)Gal(b1-4)GlcNAc(b1-3)Gal(b1-4)GlcNAc(b1-3)Gal(b1-4)GlcNAc(b1-2)Man(a1-6)]Man(b1-4)GlcNAc(b1-4)[Fuc(a1-6)]GlcNAc
# Procedure, shortened: (§1)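 Glycan array data came from 3228 arrays in the Consortium for Functional Glycomics database, and only arrays with an available protein sequence were kept. Glycan names were put into IUPAC-condensed notation, and columns mapping to the same glycan were averaged. The binding signal is a within-array Z-score, averaged across arrays of one protein sequence run at different concentrations or buffers and across linkers. A negative Z-score can be read as non-binding.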
# [2] = target: Gal(b1-4)GlcNAc(b1-3)Gal(b1-4)GlcNAc(b1-3)Gal(b1-4)GlcNAc(b1-3)Gal(b1-4)GlcNAc(b1-3)Gal(b1-4)GlcNAc(b1-2)[Gal(b1-4)GlcNAc(b1-3)Gal(b1-4)GlcNAc(b1-3)Gal(b1-4)GlcNAc(b1-3)Gal(b1-4)GlcNAc(b1-3)Gal(b1-4)GlcNAc(b1-6)]Man(a1-6)[Gal(b1-4)GlcNAc(b1-3)Gal(b1-4)GlcNAc(b1-3)Gal(b1-4)GlcNAc(b1-3)Gal(b1-4)GlcNAc(b1-3)Gal(b1-4)GlcNAc(b1-2)Man(a1-3)]Man(b1-4)GlcNAc(b1-4)[Fuc(a1-6)]GlcNAc
# Procedure, shortened: as §1
# [3] = target: Gal(b1-4)GlcNAc(b1-3)Gal(b1-4)GlcNAc(b1-3)[Gal(b1-4)GlcNAc(b1-3)Gal(b1-4)GlcNAc(b1-6)]GalNAc
# Procedure, shortened: as §1
# Gal3S(b1-4)GlcNAc = target: Gal3S(b1-4)GlcNAc
# Procedure, shortened: as §1
# [4] = target: GalNAc(b1-3)Gal(a1-4)Gal(b1-4)GlcNAc
# Procedure, shortened: as §1
# [5] = target: GlcNAc(a1-4)Gal(b1-4)GlcNAc(b1-3)Gal(b1-4)[Fuc(a1-3)]GlcNAc(b1-3)Gal(b1-4)[Fuc(a1-3)]GlcNAc
# Procedure, shortened: as §1
# [6] = target: GlcNAc(b1-3)Gal(b1-4)GlcNAc(b1-3)Gal(b1-4)GlcNAc(b1-2)Man(a1-3)[GlcNAc(b1-3)Gal(b1-4)GlcNAc(b1-3)Gal(b1-4)GlcNAc(b1-2)Man(a1-6)]Man(b1-4)GlcNAc(b1-4)GlcNAc
# Procedure, shortened: as §1
# [7] = target: GlcNAc(b1-3)Gal(b1-4)GlcNAc(b1-3)Gal(b1-4)GlcNAc(b1-3)Gal(b1-4)GlcNAc(b1-2)Man(a1-3)[GlcNAc(b1-3)Gal(b1-4)GlcNAc(b1-3)Gal(b1-4)GlcNAc(b1-3)Gal(b1-4)GlcNAc(b1-2)Man(a1-6)]Man(b1-4)GlcNAc(b1-4)[Fuc(a1-6)]GlcNAc
# Procedure, shortened: as §1
# [8] = target: GlcNAc(b1-3)Gal(b1-4)GlcNAc(b1-3)Gal(b1-4)GlcNAc(b1-3)Gal(b1-4)GlcNAc(b1-3)Gal(b1-4)GlcNAc(b1-2)Man(a1-3)[GlcNAc(b1-3)Gal(b1-4)GlcNAc(b1-3)Gal(b1-4)GlcNAc(b1-3)Gal(b1-4)GlcNAc(b1-3)Gal(b1-4)GlcNAc(b1-2)Man(a1-6)]Man(b1-4)GlcNAc(b1-4)[Fuc(a1-6)]GlcNAc
# Procedure, shortened: as §1
# [9] = target: GlcNAc(b1-3)Gal(b1-4)GlcNAc(b1-3)Gal(b1-4)GlcNAc(b1-3)Gal(b1-4)GlcNAc(b1-3)Gal(b1-4)GlcNAc(b1-2)[GlcNAc(b1-3)Gal(b1-4)GlcNAc(b1-3)Gal(b1-4)GlcNAc(b1-3)Gal(b1-4)GlcNAc(b1-3)Gal(b1-4)GlcNAc(b1-6)]Man(a1-6)[GlcNAc(b1-3)Gal(b1-4)GlcNAc(b1-3)Gal(b1-4)GlcNAc(b1-3)Gal(b1-4)GlcNAc(b1-3)Gal(b1-4)GlcNAc(b1-2)Man(a1-3)]Man(b1-4)GlcNAc(b1-4)[Fuc(a1-6)]GlcNAc
# Procedure, shortened: as §1
# GlcNAc(b1-3)Man = target: GlcNAc(b1-3)Man
# Procedure, shortened: as §1
# [10] = target: Neu5Ac(a2-3)Gal(b1-3)GalNAc
# Procedure, shortened: as §1
# [11] = target: Neu5Ac(a2-3)Gal(b1-3)GalNAc(b1-4)[Neu5Ac(a2-3)]Gal(b1-4)Glc
# Procedure, shortened: as §1
# [12] = target: Neu5Ac(a2-3)Gal(b1-3)GlcNAc(b1-2)Man(a1-3)[GlcNAc(b1-4)][Neu5Ac(a2-3)Gal(b1-3)GlcNAc(b1-2)Man(a1-6)]Man(b1-4)GlcNAc(b1-4)GlcNAc
# Procedure, shortened: as §1
# [13] = target: Neu5Ac(a2-3)Gal(b1-3)[Neu5Ac(a2-6)]GalNAc
# Procedure, shortened: as §1
# [14] = target: Neu5Ac(a2-3)Gal(b1-4)GlcNAc(b1-2)Man(a1-3)[Neu5Ac(a2-3)Gal(b1-4)GlcNAc(b1-2)Man(a1-6)]Man(b1-4)GlcNAc(b1-4)GlcNAc
# Procedure, shortened: as §1
# [15] = target: Neu5Ac(a2-3)Gal(b1-4)GlcNAc(b1-3)Gal(b1-3)GlcNAc
# Procedure, shortened: as §1
# [16] = target: Neu5Ac(a2-3)Gal(b1-4)GlcNAc(b1-3)Gal(b1-4)GlcNAc(b1-2)Man(a1-3)[Neu5Ac(a2-3)Gal(b1-4)GlcNAc(b1-3)Gal(b1-4)GlcNAc(b1-2)Man(a1-6)]Man(b1-4)GlcNAc(b1-4)GlcNAc
# Procedure, shortened: as §1
# [17] = target: Neu5Ac(a2-3)Gal(b1-4)GlcNAc(b1-3)Gal(b1-4)[Fuc(a1-3)]GlcNAc
# Procedure, shortened: as §1
# [18] = target: Neu5Ac(a2-3)Gal(b1-4)[Fuc(a1-3)]GlcNAc(b1-3)Gal(b1-4)[Fuc(a1-3)]GlcNAc(b1-3)Gal(b1-4)[Fuc(a1-3)]GlcNAc
# Procedure, shortened: as §1
# [19] = target: Neu5Ac(a2-3)[GalNAc(b1-4)]Gal(b1-4)Glc
# Procedure, shortened: as §1
# [20] = target: Neu5Ac(a2-6)Gal(b1-3)GlcNAc(b1-3)[Gal(b1-4)GlcNAc(b1-6)]Gal(b1-4)Glc
# Procedure, shortened: as §1
# [21] = target: Neu5Ac(a2-8)Neu5Gc(a2-3)Gal(b1-4)GlcNAc
# Procedure, shortened: as §1
binder,measurement,setting,value
B1,glycan array binding signal (z-score),[1],4.28
same,glycan array binding signal (z-score),[2],4.79
same,glycan array binding signal (z-score),[3],1.47
same,glycan array binding signal (z-score),Gal3S(b1-4)GlcNAc,-0.79
same,glycan array binding signal (z-score),[4],0.632
same,glycan array binding signal (z-score),[5],2.09
same,glycan array binding signal (z-score),[6],1.03
same,glycan array binding signal (z-score),[7],1.66
same,glycan array binding signal (z-score),[8],-0.466
same,glycan array binding signal (z-score),[9],2.68
same,glycan array binding signal (z-score),GlcNAc(b1-3)Man,0.248
same,glycan array binding signal (z-score),[10],-0.71
same,glycan array binding signal (z-score),[11],-0.565
same,glycan array binding signal (z-score),[12],-0.628
same,glycan array binding signal (z-score),[13],-0.036
same,glycan array binding signal (z-score),[14],0.105
same,glycan array binding signal (z-score),[15],-0.757
same,glycan array binding signal (z-score),[16],-0.701
same,glycan array binding signal (z-score),[17],-0.263
same,glycan array binding signal (z-score),[18],0.379
same,glycan array binding signal (z-score),[19],-0.474
same,glycan array binding signal (z-score),[20],-0.092
same,glycan array binding signal (z-score),[21],-0.605
